{"source": "PubChem BioAssay AID686979", "about": "(National Center for Advancing Translational Sciences (NCATS), 2013)", "note": "Out of some 420,000 compounds screened, about 50,000 (12%) were called active. Inconclusive results (about 26%) are left out. Calls come from the whole dose curve; as a rule, active = well fitted inhibition curve with a large enough effect; inconclusive = small, poorly fitted or top-dose-only effect; inactive = flat fitted curve, though single readings scatter. The entries come from a sample that favours actives as a whole. % is set by controls: 0 for no effect and ±100 for the full control effect; potency is the fitted concentration of half-maximal effect."}
{"assay": "qHTS for Inhibitors of human tyrosyl-DNA phosphodiesterase 1 (TDP1): qHTS in cells in presence of CPT; note: nearly all actives have a fitted effect of over 55% in size", "settings": "chicken DT40 Tdp1-/-;hTDP1 cells + 20 nM CPT, ATP luminescence, 48 h; series mostly up to 46.2 µM; activity change, negative = growth inhibition: at the top concentration", "summary_of_the_method": "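Cell growth measured by CellTiter-Glo luminescence after a minimum 48 h, 37 C compound exposure with 20 nM CPT in Tdp1-knockout DT40 cells stably expressing hTDP1, seeded 400/well; qHTS titration format.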"}
{"smiles": "CCOc1cc(/C=N/NC(=O)c2ccncc2)cc(Br)c1O", "activity change, negative = growth inhibition": "-2.85% (inactive)"}
{"smiles": "Cc1ccccc1-n1nnnc1SCCCC(=O)c1ccc(F)cc1", "activity change, negative = growth inhibition": "-22.2% (inactive)"}
{"smiles": "Cc1ccc(Cl)cc1N1CCN(S(=O)(=O)c2cc3[nH]c(=O)c(=O)[nH]c3cc2C)CC1", "activity change, negative = growth inhibition": "3.27% (inactive)"}
{"smiles": "C[C@@H]1NC(=O)[C@@]2(C)[C@@H](c3ccccc3)[C@H]3COc4ccccc4[C@@H]3N2C1=O", "activity change, negative = growth inhibition": "-11.5% (inactive)"}
{"smiles": "CCOC(=O)CCNC(=O)N1CCCC(C(=O)c2ccccc2SC)C1", "note": "(configuration not stated)", "activity change, negative = growth inhibition": "1.59% (inactive)"}
{"smiles": "CSc1ncccc1C(=O)Nc1ccc2c(c1)OCO2", "activity change, negative = growth inhibition": "-7.18% (inactive)"}
{"smiles": "Cc1ccc(S(=O)(=O)N(C)C)cc1NC(=O)C(C)OC(=O)c1ccc2ccccc2n1", "note": "(configuration not stated)", "activity change, negative = growth inhibition": "-5.45% (inactive)"}
{"smiles": "CCN(C(=O)c1cc([N+](=O)[O-])ccc1NCc1cccnc1)c1ccccc1", "activity change, negative = growth inhibition": "-12% (inactive)"}
{"smiles": "COc1ccc(-c2csc(Nc3ccc(O)cc3)n2)cc1", "Potency": "10.3 µM (active)"}
{"smiles": "O=C(CCN1CCc2ccccc2C(O)(c2ccccc2)C1)c1ccc2c(c1)OCCO2", "note": "(configuration not stated)", "Potency": "2.31 µM (active)"}
{"smiles": "Cc1c(OC(C)C(=O)NCC2CCC(C(=O)O)CC2)ccc2c1oc(=O)c1ccccc12", "note": "(configuration not stated)", "activity change, negative = growth inhibition": "-15.5% (inactive)"}
{"smiles": "CNS(=O)(=O)c1ccc(N2CCCC2=O)c([N+](=O)[O-])c1", "activity change, negative = growth inhibition": "21.4% (inactive)"}
{"smiles": "COc1ccc(S(=O)(=O)N2CCN(CC(=O)NCC3(N4CCOCC4)CCCCC3)CC2)cc1", "activity change, negative = growth inhibition": "-11.5% (inactive)"}
{"smiles": "C=C(C)C1CC=C(CO)CC1", "note": "(configuration not stated)", "activity change, negative = growth inhibition": "15.1% (inactive)"}
{"smiles": "O=C1COc2ccc(S(=O)(=O)Nc3ccc(OC(F)(F)F)cc3)cc2N1", "activity change, negative = growth inhibition": "-29.6% (inactive)"}
{"smiles": "COc1ccc(CNC(=O)CC2Oc3ccc(C)cc3NC2=O)cc1", "note": "(configuration not stated)", "activity change, negative = growth inhibition": "-7.07% (inactive)"}
{"smiles": "Cc1nc2ccc(NC(=S)N3CCC(C)CC3)cc2nc1C", "activity change, negative = growth inhibition": "1.6% (inactive)"}
{"smiles": "CCC(C)N(C(=O)COC(=O)C1C(C(=O)OC)=C(C)NC(C)=C1C(=O)OC)C1CCS(=O)(=O)C1", "note": "(configuration not stated)", "activity change, negative = growth inhibition": "0.101% (inactive)"}
{"smiles": "O=C(CC(n1cncn1)C(Cl)(Cl)Cl)c1ccc([N+](=O)[O-])cc1", "note": "(configuration not stated)", "Potency": "16.4 µM (active)"}
{"smiles": "COc1ccc(-c2nc3cc(C)ccn3c2NC2CCCCC2)cc1SC1CCCCC1", "Potency": "29.6 µM (active)"}
{"smiles": "CN(CCC#N)c1ccc(C=O)cc1", "activity change, negative = growth inhibition": "-13.6% (inactive)"}
{"smiles": "NS(=O)(=O)c1cccc(NC(=O)COC(=O)c2cc([N+](=O)[O-])ccc2N2CCCC2)c1", "activity change, negative = growth inhibition": "-4.21% (inactive)"}
{"smiles": "CC(=O)N1CCC(N(C(=O)Nc2ccc(Cl)cc2)C(C)C)CC1", "activity change, negative = growth inhibition": "-1.36% (inactive)"}
{"smiles": "CCOC(=O)c1c(C)oc(C)c(C(=O)OCC)c1=O", "activity change, negative = growth inhibition": "7.36% (inactive)"}
{"smiles": "O=c1c2ccccc2nc2n1C1(CCCCC1)Cc1ccccc1-2", "Potency": "16.4 µM (active)"}
{"smiles": "NNC(=O)c1ccc(COCC(F)(F)C(F)F)cc1", "activity change, negative = growth inhibition": "-3.54% (inactive)"}
{"smiles": "COC1=NC2=NCCN2C(OC)=N1", "activity change, negative = growth inhibition": "-6.99% (inactive)"}
{"smiles": "Cc1ccc(-c2nnc(SCc3ccccc3C)o2)cc1", "activity change, negative = growth inhibition": "-2.32% (inactive)"}
{"smiles": "CC(C)N1C(=O)N(c2ccccc2)C(C)(O)CC1(C)C", "note": "(configuration not stated)", "activity change, negative = growth inhibition": "-17% (inactive)"}
{"smiles": "COc1ccc(NC(=O)CC2COc3ccccc3O2)c(OC)c1", "note": "(configuration not stated)", "activity change, negative = growth inhibition": "-21% (inactive)"}
{"smiles": "CCCN1CCc2nc(N3CCN(C)CC3)ncc2C1", "activity change, negative = growth inhibition": "-2.71% (inactive)"}
{"smiles": "CC(C)(C)S(=O)(=O)N1Cc2cc(CO)cc(CCO)c2[C@H]1CCO", "activity change, negative = growth inhibition": "-2.54% (inactive)"}
{"smiles": "O=S(=O)(Nc1ccc(O)c2ccccc12)c1ccc(OC(F)(F)F)cc1", "Potency": "13 µM (active)"}
{"smiles": "NS(=O)(=O)c1ccc(CNC(=O)c2cc(S(=O)(=O)N3CCOCC3)ccc2N2CCCC2)cc1", "activity change, negative = growth inhibition": "-10.3% (inactive)"}
{"smiles": "CCN(CC)c1ccc(NC(=O)c2ccc(Cl)nc2)cc1", "Potency": "2.91 µM (active)"}
{"smiles": "Cc1oc2cc(Br)c(O)c(Br)c2c1C(=O)c1ccccc1", "activity change, negative = growth inhibition": "10.4% (inactive)"}
{"smiles": "OCCN1CCN(CCO)C1=S", "activity change, negative = growth inhibition": "5.79% (inactive)"}
{"smiles": "Cc1ccc(-c2cnc(C(O)c3cccc(C)c3C)[nH]2)cc1", "note": "(configuration not stated)", "activity change, negative = growth inhibition": "-25.5% (inactive)"}
{"smiles": "CC1(NC(=O)CCS(=O)(=O)c2ccc(Cl)cc2)CCS(=O)(=O)C1", "note": "(configuration not stated)", "activity change, negative = growth inhibition": "7.44% (inactive)"}
{"smiles": "CC(=O)Nc1ccc(/C=N/NC(=O)c2cccs2)cc1", "activity change, negative = growth inhibition": "-3.1% (inactive)"}
{"smiles": "COc1ccc(CCNC(=O)CCCCn2c(=O)c3ccccc3n(Cc3ccccc3C)c2=O)cc1OC", "Potency": "20.6 µM (active)"}
{"smiles": "C=CCn1c(=NC(=O)c2ccc(S(=O)(=O)N3CCCC3)cc2)sc2cc(NC(C)=O)ccc21", "activity change, negative = growth inhibition": "-24.1% (inactive)"}
{"smiles": "Cc1ccc2[nH]c(C(=O)O)c(NC(=O)c3ccccc3[N+](=O)[O-])c2c1", "activity change, negative = growth inhibition": "9.57% (inactive)"}
{"smiles": "COc1ccccc1CC(=O)Nc1ccc(S(=O)(=O)N2CCCC2)cc1", "activity change, negative = growth inhibition": "16% (inactive)"}
{"smiles": "CCOC(=O)N1CCN(S(=O)(=O)c2ccc(-n3cnnn3)cc2)CC1", "activity change, negative = growth inhibition": "-11.6% (inactive)"}
{"smiles": "CCN(CC(=O)NC1CCS(=O)(=O)C1)c1nc(-c2cccnc2)nc2ccccc12", "note": "(configuration not stated)", "activity change, negative = growth inhibition": "4.18% (inactive)"}
{"smiles": "Cc1cc(C)c(C=NNc2nc3c([nH]2)c(=O)n(C)c(=O)n3C)c(C)c1", "activity change, negative = growth inhibition": "-11.7% (inactive)"}
{"smiles": "Cc1cc(C)c2nc(SCC(=O)N(C)C3CCS(=O)(=O)C3)cc(C)c2c1", "note": "(configuration not stated)", "Potency": "23.1 µM (active)"}
{"smiles": "O=C(c1c(F)cccc1F)N1CCN(c2ncc(Br)cn2)CC1", "activity change, negative = growth inhibition": "20.1% (inactive)"}
{"smiles": "CCOc1ccc(CNC(=O)c2cc(-c3ccc(Cl)s3)nc3ccccc23)cc1", "Potency": "20.6 µM (active)"}
{"smiles": "COc1ccc(CCNC(=O)CN(c2ccccc2)S(=O)(=O)c2ccccc2)cc1", "activity change, negative = growth inhibition": "-25.5% (inactive)"}
{"smiles": "CCCCn1c(N)c(N(CCC(C)C)C(=O)CC2OC(=O)c3ccccc32)c(=O)[nH]c1=O", "note": "(configuration not stated)", "activity change, negative = growth inhibition": "-12.2% (inactive)"}
{"smiles": "CN(C)S(=O)(=O)c1cccc(C(=O)Nc2cccnc2)c1", "activity change, negative = growth inhibition": "5.91% (inactive)"}
{"smiles": "Cc1ccc2[nH]c(=O)c(CC(=O)O)c(-c3ccccc3)c2c1", "activity change, negative = growth inhibition": "-0.318% (inactive)"}
{"smiles": "Cc1nc(S(=O)(=O)c2ccc(Br)cc2)nc2c1CCC2", "activity change, negative = growth inhibition": "21.9% (inactive)"}
{"smiles": "CC1CCCCC12NC(=O)N(CC(=O)OCC(=O)NCc1ccc(F)cc1)C2=O", "note": "(configuration not stated)", "activity change, negative = growth inhibition": "6.76% (inactive)"}
{"smiles": "Cc1ccc(N(CC(=O)NCc2ccc(Cl)cc2)S(=O)(=O)N(C)C)cc1", "activity change, negative = growth inhibition": "-2.04% (inactive)"}
{"smiles": "COCCn1c(SCC(=O)Nc2ccc(F)cc2F)nc2c(c1=O)SCC2", "activity change, negative = growth inhibition": "-8.27% (inactive)"}
{"smiles": "CN1CCc2c(sc3c2c(NCc2ccco2)nc2nnnn23)C1", "Potency": "29.1 µM (active)"}
{"smiles": "CCCC1CCC(=NNC(=S)NCCc2ccccc2)CC1", "note": "(configuration not stated)", "Potency": "16.4 µM (active)"}
{"smiles": "COc1ccc(Cl)cc1NC(=O)C1CC(=O)N(c2ccc(F)cc2)C1", "note": "(configuration not stated)", "activity change, negative = growth inhibition": "-17.6% (inactive)"}
{"smiles": "CC1CN(C(=O)c2cc(COc3c(F)cccc3F)on2)CCN1C", "note": "(configuration not stated)", "activity change, negative = growth inhibition": "-11.5% (inactive)"}
